# Measured potencies and affinities stand elsewhere.
# Target: SARS-CoV-2 spike receptor binding domain (Wuhan) (SARS-CoV-2, UniProt P0DTC2 P0DTC2:319-541)
# Experiment: inhibition
# Settings: XNA; first 20 nt DNA, rest FANA (SEQ ID NO 3)
sequence,measurement,value
AAAAGGTAGTGCTGAATTCGUCGAACUAAUCCGAAUUGAUGGCAUAAAAAGCAUGUUUAGUUCGCUAUCCAGUUGGCCU,binding signal,~3 fold weaker
